ALR H2O2 inh: inhibitors of human ALR sulfhydryl oxidase, primary screen, biochemical, H2O2 detection, HRP-luminol luminescence, single point; FAD-linked sulfhydryl oxidase ALR (Homo sapiens), P55789; purified ALR, DTT oxidation; inhibition, % (test concentration not listed); 290,000 tested, 3.8% active; AID 485317, 2010;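 active = mean replicate inhibition above about 79%, with every replicate also reaching it, limit read from the data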
Target sequence (P55789 whole entry, looked up): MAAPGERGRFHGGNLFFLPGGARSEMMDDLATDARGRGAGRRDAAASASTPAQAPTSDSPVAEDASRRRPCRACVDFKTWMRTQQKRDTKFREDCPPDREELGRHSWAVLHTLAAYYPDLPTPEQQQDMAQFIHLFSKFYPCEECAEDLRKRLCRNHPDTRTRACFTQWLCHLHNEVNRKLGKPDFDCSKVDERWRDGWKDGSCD
ABHD5 PLIN5 PPI: ABHD5-PLIN5 interaction inhibitors, primary screen, cell lysate, split luciferase complementation, luminescence; Perilipin-5 (Homo sapiens) + 1-acylglycerol-3-phosphate O-acyltransferase ABHD5 (Homo …; AID 602281, 2012; inhibition, % at 4 µM; Split G. princeps luciferase complementation, 4 h; 360,000 tested, 0.78% active;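 active = inhibition above the mean inhibition across every tested compound plus 3 SD, cut at about 22% in these data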;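 note: 0% = DMSO only wells and the 100% control is not disclosed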
PRMT1 inh: PRMT1 methyltransferase inhibitors, primary screen, biochemical, fluorescence polarization. Protein arginine N-methyltransferase 1 (Homo sapiens), Q99873. recombinant PRMT1, activity-based probe fluorescence polarization. inhibition, % at 2.79 µM. 370,000 tested, 1.3% active. AID 652257, 2013;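 active = inhibition above about 21% made by adding two undisclosed values, limit read from the data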
LANA-H2A inh: blockers of LANA interaction with H2A/H2B – biochemical, FP readout, HTS, primary screen | cell-free LANA-H2A/H2B peptide, fluorescence polarization | inhibition, % (test concentration not listed) | 320,000 tested, 0.6% active | AID 2629, 2010; in the data active = inhibition mostly above about 10%, no sharp cut-off; inactive = mostly below about 6.7%
rCAG RNA binder: binders of r(CAG) RNA repeats, primary screen, biochemical, fluorescence; 370,000 tested, 1.3% active; inhibition, % at 3 µM; r(CAG) RNA repeat, TO-PRO-1 dye displacement fluorescence;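 active = inhibition above the plate cutoff, the mean of all test compounds on that plate plus 3 SD, cut at about 35% in these data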;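 note: 0% = DMSO alone and 100% = 100 µM mitoxantrone as full dye displacement; higher means more dye released from RNA so lower well fluorescence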
Rtt109 Vps75: inhibitors of C. albicans Rtt109/Vps75 HAT, primary screen, biochemical, ThioGlo CoA-SH fluorescence, plate reader; purified Rtt109/Vps75, 4 h; inhibition, % at 34.9 µM; 330,000 tested, 0.16% active; AID 540336, 2011;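 active = inhibition of at least 50% in every replicate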
Target sequence (Q5AAJ8 whole entry, looked up): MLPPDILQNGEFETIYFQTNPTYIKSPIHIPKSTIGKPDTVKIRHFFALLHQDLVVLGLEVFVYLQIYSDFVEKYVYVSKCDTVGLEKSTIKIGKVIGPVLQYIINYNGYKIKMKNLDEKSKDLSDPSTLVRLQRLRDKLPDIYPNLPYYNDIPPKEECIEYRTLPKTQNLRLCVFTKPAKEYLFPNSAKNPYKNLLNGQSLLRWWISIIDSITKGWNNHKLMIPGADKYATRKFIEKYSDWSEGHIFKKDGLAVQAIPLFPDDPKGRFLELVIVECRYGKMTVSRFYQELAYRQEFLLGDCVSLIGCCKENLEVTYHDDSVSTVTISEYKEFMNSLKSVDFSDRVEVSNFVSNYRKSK
The depositor's hits bear a star; ? = inconclusive; · = no result shown; + = active, no number. Most compounds without a hit are left out; they make up all but 5.9% or so of the library.

SMILES	ALR H2O2 inh	ABHD5 PLIN5 PPI	PRMT1 inh	LANA-H2A inh	rCAG RNA binder	Rtt109 Vps75
c1ccc(COCc2ccccc2)cc1	·	·	2.3	·	1.0	·
CC(=O)N1CCc2cc(NC(=O)C3(C)CCN3Cc3ccccc3OC(F)F)ccc21 (centres undefined)	·	-7.9	-0.2	·	-2.1	·
CN(C)c1ccc(NC2=C([N+](=O)[O-])CS(=O)(=O)C2)cc1	99.1*	7.3	11.8	0.8	24.6	·
Nc1cc(Cl)ccc1C(=O)OCC(=O)NC1CCCCCCC1	0.2	-2.4	0.4	2.4	0.4	2.5
CN(CC(=O)Nc1ccc(N2CCOCC2)cc1)C(=O)COc1ccccc1F	77.8*	3.1	-0.8	-3.9	3.8	5.0
COc1ccc(OC)c(C=NN=Cc2cc(OC)ccc2OC)c1	·	-0.1	4.1	·	4.5	·
COc1cc(/C=C2/NC(=O)N(Cc3ccccc3F)C2=O)ccc1O	99.0*	-8.5	-1.5	-4.4	5.6	7.0
CCOC(=O)c1c(OCC)[nH]c2c1cc(O)c1ccccc12	99.3*	-31.3	12.9	1.2	11.9	?
Cc1cc(Br)cc(C)c1NC(=S)NC(=O)CC(C)C	90.3*	-9.3	1.7	1.2	-1.8	-2.5
Nc1cccc(-c2cnc3ccccc3n2)c1	99.3*	-13.2	-2.0	13.6	0.6	8.2
Nc1nnc(SCC(=O)c2ccc([N+](=O)[O-])cc2)s1	97.8*	-10.5	0.2	2.7	4.1	-13.3
O=C(CSc1nnc(-c2ccco2)n1Cc1ccco1)c1ccc([N+](=O)[O-])cc1	·	·	-1.2	·	14.4	·
CCOc1ccccc1NC(=O)c1nc(S(=O)(=O)Cc2ccccc2)ncc1Cl	96.1*	-1.5	7.5	·	-1.5	6.3
CCCC(=O)N1CCC1(C)C(=O)Nc1cc(OC)c(OC)c(OC)c1 (centres undefined)	·	-6.9	2.5	·	0.3	·
COc1ccc2nc(Nc3ccccc3OC)sc2c1	98.8*	9.1	2.0	-1.9	1.3	-2.4
COC(=O)c1ccccc1NC(=S)NC(=O)c1ccccc1	98.2*	1.4	3.5	-1.6	-3.6	3.5
Cn1cnnc1SCC(=O)Nc1ccc(N2CCCCC2)cc1	98.7*	-1.4	0.7	-0.2	1.4	-5.2
CC(C)(C)c1ccc(S(=O)(=O)N2CCCC2C(=O)N2CCc3ccccc3C2)cc1 (centres undefined)	·	·	-3.2	·	2.0	·
O=C1Nc2ccccc2C1=O	-5.0	-0.6	-2.9	-5.1	0.4	8.6
COC(=O)[C@]12C[C@H](CC(=O)NCC3CCCCC3)C(=O)N(CCC3=CCCCC3)C1=C[C@H](C(C)(C)C)O[C@@H]2C	·	·	3.8	·	0.9	·
O=c1[nH]c(=S)[nH]c2c1C(C1CCCCC1)OC(C1CCCCC1)C2 (centres undefined)	·	3.8	-3.5	·	7.1	·
Oc1cc(-n2cccn2)c(O)cc1-n1cccn1	54.5	4.0	57.2*	0.6	-0.5	-0.3
Cc1ccc(S(=O)(=O)NN2C(=O)/C(=C/c3ccc(C(=O)O)cc3)SC2=S)cc1	4.5	-6.7	22.0*	0.0	18.1	3.3
C/C=C/c1ccc([C@@H]2[C@H](CO)N(S(C)(=O)=O)[C@H]2CN(C)C(=O)CC)cc1	·	·	-0.6	·	4.8	·
O=C(O)c1ccc(-n2c(-c3ccc(Br)cc3)n[nH]c2=S)cc1	92.5*	-2.4	·	-1.6	·	-10.4
SMILES	ALR H2O2 inh	ABHD5 PLIN5 PPI	PRMT1 inh	LANA-H2A inh	rCAG RNA binder	Rtt109 Vps75
CC(=O)Nc1ccc(NC(=O)CSc2ncc(C(=O)Nc3ccc(Cl)cc3)c(=O)n2C)cc1	98.9*	-2.3	·	3.4	·	·
CCCNC(=O)NS(=O)(=O)c1ccc(Cl)cc1	·	0.8	-2.6	1.9	0.4	2.4
COc1ccc(N=C(NN)c2ccc3ccccc3n2)cc1	-64.1	-6.9	26.7*	-3.8	5.7	6.5
CC(C)c1ccc2oc(-c3cc(N)ccc3O)nc2c1	93.0*	-5.1	15.6	-6.6	12.0	10.0
CC(=O)Nc1ccc(O)cc1	99.4*	-1.7	-6.6	-5.0	1.8	-3.8
Cc1cc2n(n1)C(c1ccccc1)Nc1ccccc1-2 (centres undefined)	90.7*	10.5	2.8	-6.2	6.5	-1.5
CCOC(=O)C1C(=O)C=C(C)C(C(=O)OCC)C1c1cccc([N+](=O)[O-])c1 (centres undefined)	-3.6	-2.8	-0.5	27.4*	1.1	-1.4
CCCCC/C=C\C/C=C\C/C=C\C/C=C\CCCC(=O)O	97.2*	·	·	0.6	·	·
Cc1ccc(-c2nc3ccc(C)cn3c2CC2CCCCC2)cc1	·	9.8	10.2	·	9.8	·
C[N+](C)(C)c1ccc(/C=N/Nc2nc(Cl)c(C#N)c(Cl)c2Cl)cc1	-0.7	2.9	2.6	54.3*	8.6	-4.0
O=C(/C=C/c1cccc([N+](=O)[O-])c1)N1CCOCC1	-5.4	-0.5	-4.0	-4.3	1.3	-0.5
C=CCN(CC=C)Cc1cc(=O)oc2ccc3ccccc3c12	·	-0.2	-5.2	·	5.9	·
CCCS(=O)(=O)N1CCN=C1SCc1cccc2ccccc12	99.0*	-6.7	2.0	-2.0	2.3	-0.4
COc1ccccc1C(=O)N1CCN=C1SC	-12.9	7.8	0.0	2.6	-4.6	-2.7
CCNC(=O)NC(=O)C(C)Sc1ccc2c(c1)OCCO2 (centres undefined)	98.2*	-4.6	17.8	4.0	3.8	13.9
CSC(=Cc1ccc(C(=O)c2ccc(C)cc2)n1C)S(C)=O (centres undefined)	·	·	-0.2	·	2.3	·
Cc1cc(C(=O)NN)c2cc(Br)ccc2n1	35.8	1.0	-0.7	-6.4	6.3	-5.8
CCNC(=O)N1c2ccc(OCC)cc2C(C)=CC1(C)C	87.6*	-3.0	10.3	3.8	-0.8	-2.7
CCN(CC)c1ccc(C2NC(=O)NC(C)=C2C(=O)Nc2ccccc2)cc1 (centres undefined)	98.7*	-2.0	-1.4	-4.1	4.3	16.9
O=CN1CCC(=O)N(Cc2ccccc2)c2ccccc21	5.7	0.5	-0.2	1.4	-2.9	3.0
Cn1c(C(=O)O)c(CC(=O)Nc2ccccc2F)c2ccccc21	-9.0	-1.7	1.1	-0.8	7.7	-7.1
COc1ccc(OC)c(CNc2nc3ccccc3n2CCN2CCCCC2)c1	-2.0	0.1	1.6	6.1	-4.9	7.9

Screening data from PubChem BioAssay.
